# Results: article PMC7862700, “An all-to-all approach to the identification of sequence-specific readers for epigenetic DNA modifications on cytosine”
# How the values were obtained:
# Experiment in all cases: DAPPL (digital affinity profiling via proximity ligation, sequencing); 10 mM Tris-HCl pH 7.5, 50 mM NaCl, 1 mM DTT, 4% glycerol, room temperature, 30 min; GST-TFs on glutathione beads, 16-mer random dsDNA library, 0.1% formaldehyde crosslink after washing; high values mean tight binding
# Conditions in all cases: protein: recombinant; tags: N-terminal GST; dsDNA, one strand shown
# ERF = target: T1, ERF (Homo sapiens, UniProt P50548 1-548)
# T1 sequence: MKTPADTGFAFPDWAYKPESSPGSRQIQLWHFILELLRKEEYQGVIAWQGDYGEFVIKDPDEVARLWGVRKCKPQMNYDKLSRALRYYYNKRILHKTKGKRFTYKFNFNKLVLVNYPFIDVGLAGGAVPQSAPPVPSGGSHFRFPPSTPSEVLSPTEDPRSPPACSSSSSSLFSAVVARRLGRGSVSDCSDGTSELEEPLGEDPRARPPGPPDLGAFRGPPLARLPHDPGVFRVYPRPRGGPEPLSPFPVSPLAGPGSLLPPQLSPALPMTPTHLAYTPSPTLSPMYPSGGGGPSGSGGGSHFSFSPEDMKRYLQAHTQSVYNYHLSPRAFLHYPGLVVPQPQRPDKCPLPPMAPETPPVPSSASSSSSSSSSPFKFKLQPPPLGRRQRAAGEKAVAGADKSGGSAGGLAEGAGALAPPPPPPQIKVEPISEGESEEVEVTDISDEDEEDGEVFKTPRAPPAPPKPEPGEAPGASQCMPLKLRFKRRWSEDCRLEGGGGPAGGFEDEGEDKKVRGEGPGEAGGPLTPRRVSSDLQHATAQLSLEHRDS
# Procedure, shortened: (§1)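 Binding signal is defined as a hexamer's read frequency for one factor over its frequency for the tag-only sample. To obtain reads, GST-fused human transcription factors were expressed in yeast, captured on glutathione beads, barcoded with DNA and pooled with that sample. Pools met 200 nmole of a 16-mer random double-stranded DNA library in Tris/NaCl/DTT/glycerol buffer for 30 min at room temperature before washing, 0.1% formaldehyde crosslinking, proximity ligation (BsaI/T4 ligase, 1 h, 37 °C), PCR and Illumina NextSeq500 sequencing.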
# ETV3L = target: T2, ETV3L (Homo sapiens, UniProt Q6ZN32 1-361)
# T2 sequence: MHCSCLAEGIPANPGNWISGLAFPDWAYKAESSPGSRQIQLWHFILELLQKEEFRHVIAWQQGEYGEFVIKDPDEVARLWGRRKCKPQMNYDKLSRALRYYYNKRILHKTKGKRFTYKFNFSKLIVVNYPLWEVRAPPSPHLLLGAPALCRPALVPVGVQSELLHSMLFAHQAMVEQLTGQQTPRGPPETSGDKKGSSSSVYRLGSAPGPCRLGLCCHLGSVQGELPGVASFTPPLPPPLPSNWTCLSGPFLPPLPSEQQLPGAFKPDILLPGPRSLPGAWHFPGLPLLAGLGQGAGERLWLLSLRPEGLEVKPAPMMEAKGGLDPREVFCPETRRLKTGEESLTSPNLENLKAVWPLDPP
# Procedure, shortened: as §1
# ETS2 = target: T3, ETS2 (Homo sapiens, UniProt P15036 1-469)
# T3 sequence: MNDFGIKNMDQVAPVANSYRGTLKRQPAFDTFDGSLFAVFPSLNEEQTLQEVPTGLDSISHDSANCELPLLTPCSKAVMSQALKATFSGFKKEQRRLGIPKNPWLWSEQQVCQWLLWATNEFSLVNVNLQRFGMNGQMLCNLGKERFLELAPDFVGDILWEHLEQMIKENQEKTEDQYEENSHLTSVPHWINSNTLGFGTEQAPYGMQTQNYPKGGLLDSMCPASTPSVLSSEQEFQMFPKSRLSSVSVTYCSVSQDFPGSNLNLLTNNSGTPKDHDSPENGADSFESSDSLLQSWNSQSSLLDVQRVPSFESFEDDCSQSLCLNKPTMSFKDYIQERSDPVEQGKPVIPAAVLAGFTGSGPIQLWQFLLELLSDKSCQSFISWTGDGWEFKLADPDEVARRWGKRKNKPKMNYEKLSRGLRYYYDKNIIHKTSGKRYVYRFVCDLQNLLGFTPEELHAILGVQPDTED
# Procedure, shortened: as §1
# SPDEF = target: T4, SPDEF (Homo sapiens, UniProt O95238 1-335)
# T4 sequence: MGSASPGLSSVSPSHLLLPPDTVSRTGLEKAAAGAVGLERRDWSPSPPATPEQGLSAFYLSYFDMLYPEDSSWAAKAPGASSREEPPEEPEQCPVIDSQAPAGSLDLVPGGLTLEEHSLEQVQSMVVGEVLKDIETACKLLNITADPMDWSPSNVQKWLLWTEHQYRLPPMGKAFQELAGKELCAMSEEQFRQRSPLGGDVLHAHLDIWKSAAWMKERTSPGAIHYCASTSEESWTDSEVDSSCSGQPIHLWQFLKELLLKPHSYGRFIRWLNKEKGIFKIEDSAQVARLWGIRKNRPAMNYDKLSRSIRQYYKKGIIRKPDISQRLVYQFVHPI
# Procedure, shortened: as §1
# ETV7 = target: T5, ETV7 (Homo sapiens, UniProt Q9Y603 1-341)
# T5 sequence: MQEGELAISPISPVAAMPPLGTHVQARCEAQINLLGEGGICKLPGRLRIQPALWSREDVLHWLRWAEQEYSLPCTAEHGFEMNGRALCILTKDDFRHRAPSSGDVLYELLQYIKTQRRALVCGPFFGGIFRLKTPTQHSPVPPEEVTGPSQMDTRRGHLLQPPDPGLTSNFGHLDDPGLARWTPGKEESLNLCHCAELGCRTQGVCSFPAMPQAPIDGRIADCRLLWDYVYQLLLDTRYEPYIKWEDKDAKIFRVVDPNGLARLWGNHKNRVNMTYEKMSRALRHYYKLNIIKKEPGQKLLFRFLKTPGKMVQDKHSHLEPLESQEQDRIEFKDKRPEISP
# Procedure, shortened: as §1
# ELF5 = target: T6, ELF5 (Homo sapiens, UniProt Q9UKW6-2 1-255)
# T6 sequence: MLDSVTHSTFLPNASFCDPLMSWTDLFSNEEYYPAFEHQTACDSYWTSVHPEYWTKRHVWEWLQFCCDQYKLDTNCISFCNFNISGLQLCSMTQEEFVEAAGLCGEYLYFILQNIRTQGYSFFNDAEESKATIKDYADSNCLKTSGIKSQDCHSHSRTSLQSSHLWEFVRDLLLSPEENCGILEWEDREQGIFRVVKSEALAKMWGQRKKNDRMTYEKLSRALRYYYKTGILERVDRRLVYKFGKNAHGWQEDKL
# Procedure, shortened: as §1
# ETV3 = target: T7, ETV3 (Homo sapiens, UniProt P41162-2 1-143)
# T7 sequence: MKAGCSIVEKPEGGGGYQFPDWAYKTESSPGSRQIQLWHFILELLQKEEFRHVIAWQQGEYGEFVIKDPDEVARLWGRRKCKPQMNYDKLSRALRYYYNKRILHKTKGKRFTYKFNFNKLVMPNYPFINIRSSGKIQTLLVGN
# Procedure, shortened: as §1
# ETV6 = ETV6 (Homo sapiens, UniProt P41212 1-452)
# Procedure, shortened: as §1
# ETV6, sequence (P41212 whole entry): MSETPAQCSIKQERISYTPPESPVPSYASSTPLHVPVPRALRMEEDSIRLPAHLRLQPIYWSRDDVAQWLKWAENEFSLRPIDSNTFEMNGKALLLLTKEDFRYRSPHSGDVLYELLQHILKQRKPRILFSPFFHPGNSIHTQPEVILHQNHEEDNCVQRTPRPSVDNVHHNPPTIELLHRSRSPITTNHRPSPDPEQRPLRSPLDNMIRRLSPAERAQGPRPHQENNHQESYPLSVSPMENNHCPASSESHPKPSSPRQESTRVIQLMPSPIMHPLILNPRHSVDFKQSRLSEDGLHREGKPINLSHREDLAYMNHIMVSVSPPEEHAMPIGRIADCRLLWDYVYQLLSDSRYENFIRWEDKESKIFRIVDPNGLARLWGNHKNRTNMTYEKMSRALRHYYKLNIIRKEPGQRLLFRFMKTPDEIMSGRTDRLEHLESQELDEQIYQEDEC
Sequence,binding signal (ERF),binding signal (ETV3L),binding signal (ETS2),binding signal (SPDEF),binding signal (ETV7),binding signal (ELF5),binding signal (ETV3),binding signal (ETV6)
TTCTCG,"1.27 fold enrichment (6-mer frequency, TF over GST control)","1.46 fold enrichment (6-mer frequency, TF over GST control)","1.45 fold enrichment (6-mer frequency, TF over GST control)","1.34 fold enrichment (6-mer frequency, TF over GST control)","1.48 fold enrichment (6-mer frequency, TF over GST control)","1.47 fold enrichment (6-mer frequency, TF over GST control)","1.27 fold enrichment (6-mer frequency, TF over GST control)","1.36 fold enrichment (6-mer frequency, TF over GST control)"
AATTTC,"1.7 fold enrichment (6-mer frequency, TF over GST control)","1.73 fold enrichment (6-mer frequency, TF over GST control)","1.83 fold enrichment (6-mer frequency, TF over GST control)","1.59 fold enrichment (6-mer frequency, TF over GST control)","1.74 fold enrichment (6-mer frequency, TF over GST control)","2.31 fold enrichment (6-mer frequency, TF over GST control)","1.78 fold enrichment (6-mer frequency, TF over GST control)","1.94 fold enrichment (6-mer frequency, TF over GST control)"
ATCGAA,"1.18 fold enrichment (6-mer frequency, TF over GST control)","1.16 fold enrichment (6-mer frequency, TF over GST control)","1.2 fold enrichment (6-mer frequency, TF over GST control)","1.09 fold enrichment (6-mer frequency, TF over GST control)","1.25 fold enrichment (6-mer frequency, TF over GST control)","1.05 fold enrichment (6-mer frequency, TF over GST control)","1.03 fold enrichment (6-mer frequency, TF over GST control)","1.05 fold enrichment (6-mer frequency, TF over GST control)"
CCCATA,"1.19 fold enrichment (6-mer frequency, TF over GST control)","1.34 fold enrichment (6-mer frequency, TF over GST control)","1.29 fold enrichment (6-mer frequency, TF over GST control)","1.19 fold enrichment (6-mer frequency, TF over GST control)","1.19 fold enrichment (6-mer frequency, TF over GST control)","1.25 fold enrichment (6-mer frequency, TF over GST control)","1.21 fold enrichment (6-mer frequency, TF over GST control)","1.31 fold enrichment (6-mer frequency, TF over GST control)"
TAAAGT,"1.09 fold enrichment (6-mer frequency, TF over GST control)","1.29 fold enrichment (6-mer frequency, TF over GST control)","1.22 fold enrichment (6-mer frequency, TF over GST control)","1.15 fold enrichment (6-mer frequency, TF over GST control)","1.25 fold enrichment (6-mer frequency, TF over GST control)","1.17 fold enrichment (6-mer frequency, TF over GST control)","1.18 fold enrichment (6-mer frequency, TF over GST control)","1.09 fold enrichment (6-mer frequency, TF over GST control)"
CTAGCT,"1.21 fold enrichment (6-mer frequency, TF over GST control)","1.29 fold enrichment (6-mer frequency, TF over GST control)","1.25 fold enrichment (6-mer frequency, TF over GST control)","1.27 fold enrichment (6-mer frequency, TF over GST control)","1.33 fold enrichment (6-mer frequency, TF over GST control)","1.27 fold enrichment (6-mer frequency, TF over GST control)","1.24 fold enrichment (6-mer frequency, TF over GST control)","1.32 fold enrichment (6-mer frequency, TF over GST control)"
TTCCAT,"1.24 fold enrichment (6-mer frequency, TF over GST control)","1.29 fold enrichment (6-mer frequency, TF over GST control)","1.25 fold enrichment (6-mer frequency, TF over GST control)","1.2 fold enrichment (6-mer frequency, TF over GST control)","1.27 fold enrichment (6-mer frequency, TF over GST control)","1.26 fold enrichment (6-mer frequency, TF over GST control)","1.32 fold enrichment (6-mer frequency, TF over GST control)","1.4 fold enrichment (6-mer frequency, TF over GST control)"
CGATTA,"1.07 fold enrichment (6-mer frequency, TF over GST control)","1.23 fold enrichment (6-mer frequency, TF over GST control)","1.08 fold enrichment (6-mer frequency, TF over GST control)","1.09 fold enrichment (6-mer frequency, TF over GST control)","1.18 fold enrichment (6-mer frequency, TF over GST control)","1.11 fold enrichment (6-mer frequency, TF over GST control)","1.18 fold enrichment (6-mer frequency, TF over GST control)","1.13 fold enrichment (6-mer frequency, TF over GST control)"
TGGTAA,"1.27 fold enrichment (6-mer frequency, TF over GST control)","1.25 fold enrichment (6-mer frequency, TF over GST control)","1.32 fold enrichment (6-mer frequency, TF over GST control)","1.19 fold enrichment (6-mer frequency, TF over GST control)","1.4 fold enrichment (6-mer frequency, TF over GST control)","1.23 fold enrichment (6-mer frequency, TF over GST control)","1.15 fold enrichment (6-mer frequency, TF over GST control)","1.25 fold enrichment (6-mer frequency, TF over GST control)"
TGACCC,"1.4 fold enrichment (6-mer frequency, TF over GST control)","1.3 fold enrichment (6-mer frequency, TF over GST control)","1.38 fold enrichment (6-mer frequency, TF over GST control)","1.49 fold enrichment (6-mer frequency, TF over GST control)","1.4 fold enrichment (6-mer frequency, TF over GST control)","1.4 fold enrichment (6-mer frequency, TF over GST control)","1.39 fold enrichment (6-mer frequency, TF over GST control)","1.28 fold enrichment (6-mer frequency, TF over GST control)"
AGCTAT,"1.17 fold enrichment (6-mer frequency, TF over GST control)","1.17 fold enrichment (6-mer frequency, TF over GST control)","1.11 fold enrichment (6-mer frequency, TF over GST control)","1.14 fold enrichment (6-mer frequency, TF over GST control)","1.13 fold enrichment (6-mer frequency, TF over GST control)","1.12 fold enrichment (6-mer frequency, TF over GST control)","1.13 fold enrichment (6-mer frequency, TF over GST control)","1.08 fold enrichment (6-mer frequency, TF over GST control)"
TGTTCC,"1.75 fold enrichment (6-mer frequency, TF over GST control)","1.62 fold enrichment (6-mer frequency, TF over GST control)","1.75 fold enrichment (6-mer frequency, TF over GST control)","2.03 fold enrichment (6-mer frequency, TF over GST control)","1.68 fold enrichment (6-mer frequency, TF over GST control)","2.3 fold enrichment (6-mer frequency, TF over GST control)","1.85 fold enrichment (6-mer frequency, TF over GST control)","1.69 fold enrichment (6-mer frequency, TF over GST control)"
GTTTCG,"1.38 fold enrichment (6-mer frequency, TF over GST control)","1.33 fold enrichment (6-mer frequency, TF over GST control)","1.15 fold enrichment (6-mer frequency, TF over GST control)","1.27 fold enrichment (6-mer frequency, TF over GST control)","1.27 fold enrichment (6-mer frequency, TF over GST control)","1.12 fold enrichment (6-mer frequency, TF over GST control)","1.32 fold enrichment (6-mer frequency, TF over GST control)","1.23 fold enrichment (6-mer frequency, TF over GST control)"
GCCTCT,"1.25 fold enrichment (6-mer frequency, TF over GST control)","1.32 fold enrichment (6-mer frequency, TF over GST control)","1.25 fold enrichment (6-mer frequency, TF over GST control)","1.3 fold enrichment (6-mer frequency, TF over GST control)","1.35 fold enrichment (6-mer frequency, TF over GST control)","1.27 fold enrichment (6-mer frequency, TF over GST control)","1.34 fold enrichment (6-mer frequency, TF over GST control)","1.35 fold enrichment (6-mer frequency, TF over GST control)"
CTTTGC,"1.32 fold enrichment (6-mer frequency, TF over GST control)","1.33 fold enrichment (6-mer frequency, TF over GST control)","1.34 fold enrichment (6-mer frequency, TF over GST control)","1.24 fold enrichment (6-mer frequency, TF over GST control)","1.28 fold enrichment (6-mer frequency, TF over GST control)","1.29 fold enrichment (6-mer frequency, TF over GST control)","1.37 fold enrichment (6-mer frequency, TF over GST control)","1.18 fold enrichment (6-mer frequency, TF over GST control)"
